# Bioassay records (PubChem)
# HSP90 inh = HSP90 inhibitors, primary screen, cell lysate, luminescence; Heat shock protein HSP 90 (rabbit reticulocyte lysate; luciferase refolding); Rabbit reticulocyte lysate, luciferase refolding luminescence, 3 h; inhibition, % at 5.6 µM; 290,000 tested, 0.91% active;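 active means inhibition above the screen-wide mean plus 3 SD, computed separately per campaign, cut at about 16% in these data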;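 further: inhibitors lower the luminescence because luciferase stays unfolded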
# HSF-1 act = HSF-1 activators, primary screen, NIH3T3-HGL cells, MG132 stress, luminescence, single point | NIH3T3-HGL HSF-1 luciferase reporter, 8 h; 100% = twice DMSO control signal | activation, % at 9 µM | 300,000 tested, 1.7% active | AID 504408, 2011;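 active means mean replicate activation of at least 50% with a set share of replicates each reaching 50%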
# DAX1 inh = DAX1 (NR0B1) inhibitors, primary screen, cell-based, HEK293, Gal4-DAX1, luciferase luminescence; 340,000 tested, 0.99% active; inhibition, % at 6.75 µM; Nuclear receptor subfamily 0 group B member 1 (Homo sapiens), P51843; HEK293 Gal4-DAX1 luciferase reporter;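 active means inhibition above the mean over all tested compounds plus 3 SD, cut at about 4.2% in these data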;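 further: inhibition shows as a rise in luminescence from relieved DAX1 repression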
# HSF1 inh = HSF1 inhibitors in luciferase reporter cells, primary screen, cell-based, NIH3T3, luminescence. 300,000 tested, 0.77% active. NIH3T3-HGL HSE-luciferase, MG132-induced, luminescence 8 h; hits give low values. activity change, negative = inhibition, % at 7.5 µM (by protocol);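 active means more than half of replicate wells show activity change below -50%, luminescence cut by over half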;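 further: luciferase reports HSF-1 transcriptional activity via heat shock element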
# GAA850 FXN act = FXN promoter activators, primary screen, cell-based, luciferase luminescence, HEK293 lucGAA850; HEK293 lucGAA850 FXN promoter luciferase reporter, 24 h; percent of 10 µM SAHA response; activation, % at 6 µM; 360,000 tested, 0.56% active;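 active means activation above the average of all compounds screened plus 3 SD, cutoff fixed separately per campaign, cut at about 7.5% in these data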
# AHR activator = AHR activators, primary screen, cell-based, luminescence, luciferase reporter, human; 320,000 tested, 2.5% active; Aryl hydrocarbon receptor (Homo sapiens), P35869; activation, % at 5 µM; AHR-responsive luciferase reporter cells; in the data active means activation above about 47%
# AHR act confirm = AHR activators, confirmation, cell-based, luminescence, luciferase reporter, human. shares compounds with AHR activator. human cells, AHR-responsive luciferase reporter. activation, % at 9 µM. 2,300 tested, 87% active. AID 2845, 2010; in the data active means activation above about 49%;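 further: HepG2 hepatoma cells carrying a DRE-driven firefly luciferase reporter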
# PXR counter = human PXR activators, counter-screen for AHR activator project, cell-based, luciferase luminescence. AID 434939, 2010. activation, % at 11.6 µM. cell-based PXR reporter. shares compounds with AHR activator. 2,300 tested, 88% active; in the data active means activation above about 11%;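 further: human hepatoma DPX-2 cells expressing full-length human PXR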
# Target sequence (O75469 whole entry, looked up): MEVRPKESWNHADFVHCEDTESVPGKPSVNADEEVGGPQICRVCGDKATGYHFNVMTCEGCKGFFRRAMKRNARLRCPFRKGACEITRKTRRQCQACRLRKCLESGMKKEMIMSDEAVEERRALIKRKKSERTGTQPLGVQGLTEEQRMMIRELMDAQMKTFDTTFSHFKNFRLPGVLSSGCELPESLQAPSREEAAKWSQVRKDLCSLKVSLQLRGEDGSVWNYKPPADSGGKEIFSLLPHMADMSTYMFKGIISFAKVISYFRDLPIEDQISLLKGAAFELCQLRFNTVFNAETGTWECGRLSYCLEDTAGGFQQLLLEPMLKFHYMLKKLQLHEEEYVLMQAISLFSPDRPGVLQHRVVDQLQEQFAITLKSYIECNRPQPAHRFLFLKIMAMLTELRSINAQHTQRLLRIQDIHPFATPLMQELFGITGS
# A number is an active result; . = inactive; / = no result given. Hits are enriched below; roughly 5.9% of the tested compounds scored in any of these assays.
SMILES,HSP90 inh,HSF-1 act,DAX1 inh,HSF1 inh,GAA850 FXN act,AHR activator,AHR act confirm,PXR counter
O=C(C[n+]1cc2ccccc2c2ccccc21)c1ccccc1,.,.,.,.,.,87,93,55
CCC1CCCCN1C(=S)NC(=O)c1cccs1 (stereo not given),.,.,.,.,.,/,/,/
CC(C)c1ccc(-c2nnn(CCC#N)n2)cc1,.,.,.,.,.,.,/,/
CCCCNc1c(-c2ccc(OC)c(Sc3ccc(OC)cc3)c2)nc2cnccn12,/,/,.,/,.,.,/,/
Cc1ccc2[nH]c(O)c(N=NC(=O)C(C)n3cnc4ccccc4c3=O)c2c1 (stereo not given),.,.,.,.,.,88,69,46
CCC(=O)Nc1cc(-c2nc3ncccc3o2)ccc1Cl,.,.,.,.,.,110,97,16
COc1ccc(N(CC(=O)Nc2ccc3c(c2)OCO3)S(=O)(=O)c2ccc(C)cc2)cc1OC,.,.,.,.,.,.,/,/
COc1cccc(C(=O)O/N=C(\N)c2ccc([N+](=O)[O-])cc2)c1,.,59,.,.,.,79,75,/
O=C(Nc1ccc(Cl)cn1)c1ccccc1F,.,.,.,.,.,147.8,77.4,21.1
O=C(NCc1ccccc1CN1CCCC1)c1ccc(Cl)c(N2CCCC2=O)c1,/,/,.,/,.,.,/,/
CCCC#Cc1ccc2c(c1)COc1c3ccccc3nn1-2,/,.,5.5,.,.,109,63,.
O=C(Cc1coc2ccc3ccccc3c12)Nc1nccs1,.,.,.,.,.,79,93,22
O=C(Nc1c(C(=O)N2CCC(N3CCCCC3)CC2)oc2ccccc12)c1ccc(F)cc1,.,.,.,.,.,.,/,/
COc1ccc(OC)c(-c2csc(NC(=O)COC(=O)c3ccc(NC(=O)CC#N)cc3)n2)c1,/,/,.,/,.,80,.,.
Cc1sc2nc(CSc3ccccc3)nc(NCCN(C)C)c2c1C,.,.,.,.,.,.,/,/
COc1ccc(C(=O)N(Cc2nc(-c3ccc(C)cc3)no2)C2CCCCC2)cc1OC,.,.,.,.,.,.,/,/
CC(C)NC(=O)COc1ccc(S(=O)(=O)N2CCCC2)cc1,.,.,.,.,.,87,.,16
CN1CCN(NC(=O)Nc2ccc(Br)cc2Cl)CC1,.,.,.,.,.,/,/,/
Cn1c(/C=C/c2cccc([N+](=O)[O-])c2)nc2ccccc2c1=O,.,.,.,.,.,92.9,.,11.7
CC1CCc2nc(NC(=O)C3CC3)sc2C1 (stereo not given),.,.,.,.,.,135,105,37
CCS(=O)(=O)Nc1ccc(C2=NN(C(=S)Nc3ccccc3)C(c3ccco3)C2)cc1 (stereo not given),.,.,.,.,.,.,/,/
Cc1ccc(C(=O)Cn2c(=N)n(CCN3CCOCC3)c3ccccc32)cc1,/,/,.,/,.,.,/,/
COc1cc(-c2cc(-c3ccc(N)cc3)[nH]c(=O)c2C#N)cc(OC)c1OC,.,.,.,.,.,101,84,17
O=c1c(-c2ccccc2)n[nH]c2ccccc12,.,.,.,.,.,117,81,26
O=C(Nc1cc(Cl)cc(Cl)c1)c1cccc(OC(F)F)c1,.,.,.,.,.,80.6,94.5,43.6
SMILES,HSP90 inh,HSF-1 act,DAX1 inh,HSF1 inh,GAA850 FXN act,AHR activator,AHR act confirm,PXR counter
CCOC(=O)c1c(C)[nH]c(C(=O)NCc2ccco2)c1C,.,.,/,.,/,.,/,/
COc1cc(N)ccc1NC(=O)c1cc2ccccc2o1,.,.,.,.,.,107.1,140.7,12.5
CC(CNCCCn1ccc(NC(=O)OCc2ccccc2)nc1=O)c1ccccc1 (stereo not given),/,/,.,/,.,/,/,/
CCOc1ccc(NC(=O)/C(C#N)=C\c2ccc(N3CCCC3)c(C)c2)cc1,/,/,.,/,.,/,/,/
N/C(=N\OC(=O)c1ccccc1[N+](=O)[O-])c1cccnc1,.,.,.,.,.,138,76,29
COc1ccccc1C(=O)NC(=Nc1nc2ccccc2o1)NC(=O)c1ccccc1OC,.,.,.,.,.,107,133,45
O=C(Nc1ccc(C(=O)N2CCCC2)cc1)C1CC1,/,/,.,/,.,/,/,/
COc1cc(C(=O)NC2CCCNC2)cc(OC)c1OC (stereo not given),.,/,/,/,/,/,/,/
CC1(C(=O)NCCc2c[nH]c3ccccc23)CCN1CC1CCCCC1 (stereo not given),/,/,/,/,.,/,/,/
CN(c1ccccc1)c1nc(-n2ccnc2)nc(-n2ccnc2)n1,.,.,.,.,.,92,106,29
Cc1ccc2c(c1)c1nc3ccccc3nc1n2C,.,.,4.5,.,.,88.3,117.0,/
N/C(=N\NS(=O)(=O)c1ccccc1Cl)c1ccccn1,/,.,.,.,.,.,/,/
Oc1c(Br)cc(C2N=C(c3ccccc3)NO2)cc1Br (stereo not given),.,.,.,.,.,94,92,18
CCn1c(=O)cc(SCC(=O)NCCCN2CCN(c3ccccc3F)CC2)c2ccccc21,.,.,.,.,.,.,/,/
Cn1c(C(=O)Nc2ccc3c(c2)OCO3)cc2sccc21,.,66,4.8,.,.,89,139,109
Cc1ccc(-c2csc3nc[nH]c(=O)c23)cc1,.,.,.,.,.,.,/,/
c1ccc(-c2csc(Nc3ccccn3)n2)cc1,.,82,.,.,.,139,131,16
O=c1[nH]n(-c2ccccc2)c(=O)cc1Cl,/,/,.,/,.,/,/,/
Cc1nc(-c2ccccn2)sc1C(=O)Nc1ccc(Cl)c(Cl)c1,.,.,.,.,.,109,57,40
O=C1CC(c2ccccc2)CC(O)=C1C=Nc1ccc(O)cc1 (stereo not given),.,.,.,.,.,83,67,14
CNC(=O)OCN1C(=O)C2CC=CCC2C1=O (stereo not given),/,/,.,/,.,/,/,/
